Screening results deposited in PubChem BioAssay by Broad Institute.
PfHsp90 yeast 2: growth inhibition of PfHsp90-expressing yeast, primary screen, antimalarial PfHsp90 inhibitor project, S. cerevisiae, BacTiter-Glo luminescence, single point, set 2; BacTiter-Glo ATP, 48 h; yeast lacking PDR1 and PDR3 efflux regulators; inhibition, % at 9.4 µM; actives 0.32% (n = 310,000); AID 504621, 2011;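 active = every replicate shows inhibition above about 80%, whatever the replicate mean, limit read from the data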;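 note: 0% = DMSO neutral controls and 100% = 20 µM radicicol positive controls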
CASP6 VEID inh: human caspase-6 inhibitors, primary screen, biochemical, VEID-R110 fluorescence, single point, set 2; P55212; purified caspase-6, Z-VEID-R110 cleavage fluorescence; inhibition, % at 12.5 µM; actives 0.53% (n = 350,000);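 active = mean inhibition across replicates at least about 35%, with every replicate also reaching that limit, limit read from the data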;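 note: 0% = median of neutral control wells and 100% = no fluorescence left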
ARNT TACC3 PPI: disruptors of ARNT/TACC3 protein interaction, primary screen, biochemical, AlphaScreen, single concentration; Transforming acidic coiled-coil-containing protein 3 (Homo sapiens), Q9Y6A5; AlphaScreen His-ARNT PAS-B/GST-TACC3 binding, luminescence; TACC3 fragment carries E629A point mutation; inhibition, % at 9.99 µM; actives 0.66% (n = 390,000); AID 623870, 2012;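 active = mean inhibition of replicates at least 50% and at least half of replicates each reaching 50%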;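 note: 0% = complete ARNT plus TACC3 wells and 100% = ARNT alone without TACC3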
SIRT5 inh: SIRT5 desuccinylase inhibitors, primary screen, biochemical, fluorescence imaging, single point, set 5; AID 652115, 2013; Purified SirT5, succinyl-peptide AMC, trypsin-coupled fluorescence; actives 1.1% (n = 330,000); NAD-dependent protein deacylase sirtuin-5, mitochondrial (Homo sapiens), Q9NXA8; inhibition, % at 15 µM; in the data active = inhibition above about 15%
Target sequence (Q9NXA8 whole entry, looked up): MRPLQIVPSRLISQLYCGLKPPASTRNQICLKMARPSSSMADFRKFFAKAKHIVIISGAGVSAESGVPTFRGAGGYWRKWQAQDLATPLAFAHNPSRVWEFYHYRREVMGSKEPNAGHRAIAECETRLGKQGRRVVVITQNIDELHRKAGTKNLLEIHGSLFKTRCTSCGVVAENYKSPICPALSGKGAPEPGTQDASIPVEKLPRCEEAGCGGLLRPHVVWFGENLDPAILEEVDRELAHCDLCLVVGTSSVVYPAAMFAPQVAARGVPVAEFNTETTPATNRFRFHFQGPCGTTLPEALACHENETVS
NSD2 inh: NSD2 histone methyltransferase inhibitors, primary screen, biochemical, AlphaScreen, single concentration, set 2 | Histone-lysine N-methyltransferase NSD2 (Homo sapiens), O96028 | NSD2 peptide methylation, 120 min | inhibition, % at 12.5 µM | actives 0.54% (n = 310,000) | AID 743445, 2014; in the data active = inhibition above about 50%
The depositor's hits bear a star; . = no result shown. Hits are enriched below; roughly 2.1% of the tested compounds scored in any of these assays.

SMILES	PfHsp90 yeast 2	CASP6 VEID inh	ARNT TACC3 PPI	SIRT5 inh	NSD2 inh
c1ccc(-c2nnc3n2CCCC3)cc1	.	.	.	.	-1.5
CCN1/C(=C/c2ccc3cc(C)ccc3[n+]2CC)Sc2ccc3sccc3c21	100.5*	.	-5.5	.	.
C[C@@H]1CN([C@H](C)CO)C(=O)c2cc(NS(=O)(=O)c3ccc(F)cc3)ccc2O[C@H]1CN(C)Cc1ccc(C(=O)O)cc1	.	-0.9	-4.0	-2.4	.
NC(=O)N/N=C/c1ccccc1OC(=O)c1cc2ccccc2oc1=O	-3.4	-2.3	-2.5	-2.0	-5.6
CC=Cc1ccc2n(c1=O)C[C@@H]1[C@@H](CO)[C@H](C(=O)NCc3ccccc3)[C@H]2N1Cc1ccccc1OC (mixture of isomers)	.	-1.0	.	2.4	.
CCC(=O)N(C)C[C@H]1Oc2ncc(-c3ccccc3C)cc2C(=O)N([C@@H](C)CO)C[C@H]1C	.	1.4	-9.7	-1.7	.
O=C1C=CC2(O[C@H](c3ccccc3)[C@@H](c3ccccc3)O2)[C@H](Sc2ccccc2O)C1	113.2*	7.1	-3.9	-8.8	.
O=C(Oc1ccc(Nc2ncnc3ccccc23)cc1)c1cccnc1	-7.8	38.3*	-7.9	2.8	0.8
COc1ccc(C2C(C(=O)c3ccco3)=C(O)C(=O)N2c2nnc(C)s2)cc1 (centres undefined)	-53.6	-4.0	0.2	-2.0	-2.9
COc1cc(NS(=O)(=O)c2ccc(C)cc2)c2ncccc2c1	.	.	6.4	.	.
C[C@H](CO)N1C[C@H](C)[C@@H](CN(C)Cc2ccc(-c3ccccc3)cc2)Oc2cc(C#C[C@@H](C)O)ccc2S1(=O)=O	.	-1.0	15.4	-2.4	.
C[C@H]1CN([C@@H](C)CO)C(=O)c2cc(C#CC3CCCCC3)cnc2O[C@@H]1CN(C)Cc1ccncc1	.	-0.5	5.7	2.0	.
CC(C)CC#Cc1ccc([C@@H]2[C@@H](CO)N3C(=O)CN(C(=O)c4ccccn4)C[C@@H]23)cc1	.	-1.6	.	-1.8	.
CO[C@@H]1CN(C)C(=O)c2cc(NC(=O)NC(C)C)ccc2OC[C@@H](C)N(C(=O)CC2CC2)C[C@H]1C	.	-0.7	1.1	0.4	.
COCCn1c(-c2ccco2)csc1=Nc1cccnc1	-3.1	8.2	9.8	0.7	2.8
COc1ccc(C2=CC3=C(Br)C(=O)C(C)(O)C(=O)C3=CO2)cc1 (centres undefined)	106.8*	.	.	.	.
C[C@H](CO)N1C[C@H](C)[C@@H](CN(C)C(=O)Cc2ccccc2)Oc2cc(C#CC3CCCC3)ccc2S1(=O)=O	.	.	12.6	15.2*	.
N#CCOC(=O)c1sccc1-n1cccc1	17.1	.	1.6	.	2.7
Cc1ccc(S(=O)(=O)N(C)C[C@@H]2OCCCC[C@@H](C)Oc3ccc(NS(=O)(=O)c4ccccc4)cc3C(=O)N([C@H](C)CO)C[C@H]2C)cc1	.	1.7	-10.6	21.6*	.
O=C(OCn1ncc(Br)c(Br)c1=O)c1ccc(F)cc1	99.1*	.	3.3	.	.
S=c1[nH]nc(-c2ccccn2)n1/N=C/c1ccccc1	25.5	1.1	56.7*	-5.3	-2.1
OC(CNC1CCCCCC1)COc1cccc2ccccc12 (centres undefined)	-19.1	-3.0	-0.3	-6.9	19.0
Cc1ccccc1C(=O)NCCn1cc(SCC(=O)NCC2CCCO2)c2ccccc21 (centres undefined)	10.4	41.5*	6.8	-2.5	-1.8
COc1ccc(OC)c(S(=O)(=O)NCCc2ccccc2)c1	.	-1.9	20.2	15.3*	0.3
CC(C)c1ccc(-c2cc(C(=O)N3N=C(C(F)F)CC3(O)C(F)F)c3ccccc3n2)cc1 (centres undefined)	111.2*	.	3.4	.	0.1
Cc1csc(N2CCCC2=O)n1	-13.8	-1.5	-3.4	21.1*	0.7
C[C@@H]1CN([C@H](C)CO)C(=O)c2cc(NC(=O)Nc3ccc4c(c3)OCO4)ccc2O[C@@H](C)CCCCO[C@@H]1CN(C)Cc1ccc(C(=O)O)cc1	.	-1.2	2.3	2.7	.
O=C(O)CCCC(=O)OCCCc1cc2ccccc2c(=O)o1	.	37.4*	.	.	.
C[C@H]1CN([C@@H](C)CO)S(=O)(=O)c2ccc(C#Cc3ccccc3)cc2O[C@H]1CN(C)C(=O)C1CC1	.	2.0	16.1	3.7	.
O=C(C[C@@H]1CC[C@@H]2[C@H](COC[C@@H](O)CN2CCC(F)(F)F)O1)N1CCC(Cc2ccccc2)CC1	.	1.6	-13.4	1.6	.
